Test results from PubChem BioAssay AID1159580 (chemical genetic matrix, 2015).
Out of some 5,500 compounds screened, about 2,000 (36%) were called active. Inconclusive results (about 18%) are left out. Cut-off read from the data, not from the text of the source: active = normalized growth mostly below about 0.91 (no sharp cut-off); inconclusive = no clear call, values can overlap the other calls; inactive = mostly above about 0.92. The list shows a part of the results.

Assay: chemical genetic growth profiling, strain panel (AID 1159580);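 note: tested at 20 µM; growth read once vehicle control cultures reached saturation at 30 °C; 1 = growth at the plate median or of vehicle wells; lower values mean less growth of the strain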
Details: growth OD

Measured: normalized growth

CN[C@@H](C)[C@@H](O)c1ccccc1
inactive: S. cerevisiae deletion strains, locus YKL068W, active compounds read low 0.978 | S. cerevisiae deletion strains, locus YKL085W, strain MDH1 (second series), active compounds read low 0.992 | S. cerevisiae deletion strains, locus YKL085W, strain MDH1, active compounds read low 0.992 | S. cerevisiae deletion strains, locus YKL160W, strain elf1, active compounds read low 0.968 | S. cerevisiae deletion strains, locus YKL190W, strain CNB1, active compounds read low 0.998 | S. cerevisiae deletion strains, locus YKR001C, strain vps1, active compounds read low 0.978 | S. cerevisiae deletion strains, locus YKR026C, strain gcn3, active compounds read low 0.994 | S. cerevisiae deletion strains, locus YKR091W, strain srl3, active compounds read low 1 | S. cerevisiae deletion strains, locus YLL001W, strain dnm1, active compounds read low 1.01 | S. cerevisiae deletion strains, locus YLL026W, active compounds read low 1.01 | S. cerevisiae deletion strains, locus YLL041C, strain sdh2, active compounds read low 1 | S. cerevisiae deletion strains, locus YLR027C, strain aat2, active compounds read low 1 | S. cerevisiae deletion strains, locus YLR039C, strain RIC1, active compounds read low 0.966 | S. cerevisiae deletion strains, locus YLR058C, strain SHM2, active compounds read low 0.988 | S. cerevisiae deletion strains, locus YLR102C, strain apc9, active compounds read low 0.99 | S. cerevisiae deletion strains, locus YLR113W, strain HOG1, active compounds read low 0.984 | S. cerevisiae deletion strains, locus YLR221C, strain rsa3, active compounds read low 0.994 | S. cerevisiae deletion strains, locus YLR258W, strain gsy2, active compounds read low 0.981 | S. cerevisiae deletion strains, locus YLR262C, strain YPT6 (second series), active compounds read low 1.01 | S. cerevisiae deletion strains, locus YLR262C, strain YPT6, active compounds read low 0.914 | S. cerevisiae deletion strains, locus YLR268W, strain sec22, active compounds read low 0.983 | S. cerevisiae deletion strains, locus YLR320W, strain mms22, active compounds read low 0.985 | S. cerevisiae deletion strains, locus YLR330W, strain CHS5, active compounds read low 0.987 | S. cerevisiae deletion strains, locus YLR342W, strain FKS1 (second series), active compounds read low 0.99 | S. cerevisiae deletion strains, locus YLR342W, strain FKS1, active compounds read low 1.01 | S. cerevisiae deletion strains, locus YLR357W, strain rsc2, active compounds read low 0.972 | S. cerevisiae deletion strains, locus YLR370C, strain arc18, active compounds read low 0.982 | S. cerevisiae deletion strains, locus YLR371W, strain rom2, active compounds read low 0.981 | S. cerevisiae deletion strains, locus YLR384C, strain iki3, active compounds read low 0.993 | S. cerevisiae deletion strains, locus YLR418C, strain cdc73, active compounds read low 1.02 | S. cerevisiae deletion strains, locus YML016C, strain PPZ1, active compounds read low 0.987 | S. cerevisiae deletion strains, locus YML032C, strain rad52, active compounds read low 0.979 | S. cerevisiae deletion strains, locus YML120C, strain ndi1, active compounds read low 1.01 | S. cerevisiae deletion strains, locus YML124C, strain tub3, active compounds read low 0.99 | S. cerevisiae deletion strains, locus YMR058W, strain fet3, active compounds read low 1.01 | S. cerevisiae deletion strains, locus YMR078C, strain ctf18, active compounds read low 0.985 | S. cerevisiae deletion strains, locus YMR125W, strain sto1, active compounds read low 0.985 | S. cerevisiae deletion strains, locus YMR129W, active compounds read low 0.976 | S. cerevisiae deletion strains, locus YMR205C, strain PFK2, active compounds read low 0.984 | S. cerevisiae deletion strains, locus YMR223W, strain ubp8, active compounds read low 0.985 | S. cerevisiae deletion strains, locus YMR231W, strain pep5, active compounds read low 0.998 | S. cerevisiae deletion strains, locus YMR263W, strain SAP30, active compounds read low 1.01 | S. cerevisiae deletion strains, locus YMR307W, strain GAS1, active compounds read low 0.881 | S. cerevisiae deletion strains, locus YNL067W, strain RPL9B, active compounds read low 1.04 | S. cerevisiae deletion strains, locus YNL071W, strain lat1, active compounds read low 1.01 | S. cerevisiae deletion strains, locus YNL183C, strain NPR1, active compounds read low 0.978 | S. cerevisiae deletion strains, locus YNL209W, strain ssb2, active compounds read low 0.978 | S. cerevisiae deletion strains, locus YNL233W, strain BNI4, active compounds read low 1.05 | S. cerevisiae deletion strains, locus YNL248C, strain rpa49, active compounds read low 0.986 | S. cerevisiae deletion strains, locus YNL250W, strain rad50, active compounds read low 0.99 | S. cerevisiae deletion strains, locus YNL271C, strain bni1, active compounds read low 0.976 | S. cerevisiae deletion strains, locus YNL298W, strain CLA4, active compounds read low 0.97 | S. cerevisiae deletion strains, locus YNL307C, strain MCK1, active compounds read low 0.992 | S. cerevisiae deletion strains, locus YNL322C, strain KRE1 (second series), active compounds read low 0.977 | S. cerevisiae deletion strains, locus YNR049C, strain mso1, active compounds read low 0.998 | S. cerevisiae deletion strains, locus YNR052C, strain pop2, active compounds read low 0.997 | S. cerevisiae deletion strains, locus YOL006C, strain TOP1, active compounds read low 1.07 | S. cerevisiae deletion strains, locus YOL012C, strain htz1 1.99 | S. cerevisiae deletion strains, locus YOL147C, strain pex11, active compounds read low 0.993 | S. cerevisiae deletion strains, locus YOR001W, strain rrp6, active compounds read low 0.997 | S. cerevisiae deletion strains, locus YOR061W, strain CKA2, active compounds read low 0.971 | S. cerevisiae deletion strains, locus YOR069W, strain VPS5, active compounds read low 0.986 | S. cerevisiae deletion strains, locus YOR070C, strain gyp1, active compounds read low 0.984 | S. cerevisiae deletion strains, locus YOR080W, strain dia2, active compounds read low 0.994 | S. cerevisiae deletion strains, locus YOR083W, strain WHI5, active compounds read low 0.961 | S. cerevisiae deletion strains, locus YOR106W, strain vam3, active compounds read low 1.01 | S. cerevisiae deletion strains, locus YOR136W, strain idh2, active compounds read low 0.991 | S. cerevisiae deletion strains, locus YOR144C, strain elg1, active compounds read low 0.987 | S. cerevisiae deletion strains, locus YOR184W, strain ser1, active compounds read low 0.987 | S. cerevisiae deletion strains, locus YOR231W, strain MKK1, active compounds read low 0.98 | S. cerevisiae deletion strains, locus YOR265W, strain rbl2, active compounds read low 1 | S. cerevisiae deletion strains, locus YOR270C, strain vph1, active compounds read low 1.04 | S. cerevisiae deletion strains, locus YOR290C, strain snf2, active compounds read low 0.972 | S. cerevisiae deletion strains, locus YOR316C, strain cot1, active compounds read low 0.986 | S. cerevisiae deletion strains, locus YPL051W, strain arl3, active compounds read low 0.99 | S. cerevisiae deletion strains, locus YPL078C, strain atp4, active compounds read low 1.02 | S. cerevisiae deletion strains, locus YPL106C, strain sse1, active compounds read low 0.937 | S. cerevisiae deletion strains, locus YPL240C, strain hsp82, active compounds read low 0.993 | S. cerevisiae deletion strains, locus YPL241C, strain CIN2, active compounds read low 0.979 | S. cerevisiae deletion strains, locus YPL256C, strain CLN2, active compounds read low 1.03 | S. cerevisiae deletion strains, locus YPR119W, strain clb2, active compounds read low 0.983 | S. cerevisiae deletion strains, locus YPR141C, strain kar3, active compounds read low 0.989 | S. cerevisiae deletion strains, locus YPR163C, strain tif3, active compounds read low 0.989 | S. cerevisiae deletion strains, locus YPR167C, strain met16, active compounds read low 0.988 | S. cerevisiae deletion strains, strain wtn01, active compounds read low 1 | S. cerevisiae strains, strain wild type, active compounds read low 0.987
